Data reported in PubChem BioAssay.
The source made the active and inactive calls.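 The calls were made as follows, unless noted: active = NADPH fluorescence slope more negative than the mean of all samples by about 3 SD, 99.7% confidence; inactive = the rest.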

Key:
[1] = inhibitors of TNFa-induced NFkB p65 translocation, primary screen, imaging, HUVEC, MLSMR starter and 10KST1 sets (AID 438;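 active = inhibition above 20% together with a positive visual image hit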;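 also: compound added about 3h40 before a 20 min TNFalpha stimulation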;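 as to inhibition: signal is the nuclear over cytoplasmic p65 intensity ratio per well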); conditions: HUVEC TNFa-induced p65 nuclear translocation; cell count: measured here: nuclei count (cytotoxicity indicator), at 2.08 µM; inhibition: at 2 µM, stronger effect = higher value, 0% TNFa-plus-vehicle, 100% no-TNFa wells
[2] = reduction of polyQ htt aggregates in cells – imaging, exon1htt(103Q)mCFP cells, high-content imaging, primary screen (AID 483;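 active = visual image review flags a hit and inhibition of aggregation exceeds 20%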;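 also: compound exposure lasted 3 days before fixation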;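 as to nuclei count: percent of the per-plate median nuclei count of sample wells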); conditions: exon1htt(103Q)mCFP cell line, aggregate imaging, at 2 µM; inhibition of aggregation: stronger effect = higher value; nuclei count: measured here: cell count, toxicity
[3] = endothelial E-selectin expression blockers – imaging, HUVEC, immunofluorescence, MLSMR starter and 10KST1 sets, primary screen (AID 487;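 active = visually confirmed hit in the image check and inhibition above 20%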;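 as to inhibition: signal is fraction of cell area covered by stained E-selectin grains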;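 as to nuclei count: 100% = median nuclei count of all wells on the same plate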); conditions: HUVEC TNFalpha-induced E-selectin immunofluorescence imaging, at 2 µM; inhibition: stronger effect = higher value; nuclei count: measured here: cell number, toxicity
[4] = target: Voltage-gated potassium channel subunit beta-2 (Rattus norvegicus) (UniProt P62483); experiment: inhibitors of rat Kvbeta2 reductase activity – biochemical, NADPH fluorescence, primary screen (AID 622;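 active = fluorescence slope higher than the sample average by over 3 SD, cut at about -0.22 in these data, passing the limit was not always enough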;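 also: slope of raw intensity against log time taken from 70 to 1610 s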); conditions: recombinant KvBeta, 4-cyanobenzaldehyde reduction, at 10 µM, stronger effect = higher value
[5] = target: Voltage-gated potassium channel subunit beta-2 (Rattus norvegicus) (UniProt P62483); experiment: enhancers of rat Kvbeta2 NADPH turnover – biochemical, NADPH fluorescence, primary screen (AID 623); conditions: Recombinant KvBeta, NADPH fluorescence decrease slope, 10 min; at 10 µM; stronger effect = lower value;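 also: fluorescence intensity change per second fitted from 20 to 320 s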
[6] = target: Alpha-2C adrenergic receptor (Homo sapiens) (UniProt P18825); experiment: compounds altering alpha2C-coupled GIRK flux – cell-based, HEK293 alpha2C/GIRK1/2, thallium flux, primary screen (AID 624;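 active = fluorescence slope after compound addition differing from the mean of all screened samples at 99.7% confidence, in either direction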;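 also: slope of fluorescence ratio to pre-addition baseline per second over 15 to 24 s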); conditions: thallium flux BTC fluorescence, at 10 µM, actives lie on both sides
[7] = blockers of RIG-like receptor reporter activation – cell-based, Sendai virus stimulus, luciferase, 10K MLSCN set, TLR/RLR signaling modifier project, primary screen (AID 602276;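 active = inhibition at or above 50% at 10 µM; inactive = inhibition below 50%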;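 also: firefly luciferase from ISG56 promoter only with Renilla not read in this screen; 0% = Sendai virus plus DMSO and 100% = medium plus DMSO without virus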); conditions: HEK293 RL24 IRF3 luciferase reporter, at 10 µM, stronger effect = higher value
[8] = TLR3 IRF3 reporter activation blockers – cell-based, poly I:C stimulus, luciferase, 10K MLSCN set, primary screen (AID 602277;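 active = inhibition of the reporter signal at or above 50%; inactive = inhibition below 50%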); conditions: HEK293-TLR3 RL24 IRF3 luciferase reporter, at 10 µM, stronger effect = higher value

Sequence of Alpha-2C adrenergic receptor (Homo sapiens) (P18825 whole entry, looked up): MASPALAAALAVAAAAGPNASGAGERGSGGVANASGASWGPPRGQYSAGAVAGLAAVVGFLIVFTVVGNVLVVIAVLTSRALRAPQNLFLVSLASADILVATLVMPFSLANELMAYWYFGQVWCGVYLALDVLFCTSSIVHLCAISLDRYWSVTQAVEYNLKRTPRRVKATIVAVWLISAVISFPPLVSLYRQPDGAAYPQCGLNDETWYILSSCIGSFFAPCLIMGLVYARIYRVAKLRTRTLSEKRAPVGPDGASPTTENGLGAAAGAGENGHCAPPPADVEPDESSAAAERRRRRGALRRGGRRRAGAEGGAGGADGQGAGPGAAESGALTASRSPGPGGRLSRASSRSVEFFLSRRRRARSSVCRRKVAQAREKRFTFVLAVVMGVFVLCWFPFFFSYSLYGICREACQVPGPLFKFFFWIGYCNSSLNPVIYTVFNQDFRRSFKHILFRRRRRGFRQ
Sequence of Voltage-gated potassium channel subunit beta-2 (Rattus norvegicus) (P62483 whole entry, looked up): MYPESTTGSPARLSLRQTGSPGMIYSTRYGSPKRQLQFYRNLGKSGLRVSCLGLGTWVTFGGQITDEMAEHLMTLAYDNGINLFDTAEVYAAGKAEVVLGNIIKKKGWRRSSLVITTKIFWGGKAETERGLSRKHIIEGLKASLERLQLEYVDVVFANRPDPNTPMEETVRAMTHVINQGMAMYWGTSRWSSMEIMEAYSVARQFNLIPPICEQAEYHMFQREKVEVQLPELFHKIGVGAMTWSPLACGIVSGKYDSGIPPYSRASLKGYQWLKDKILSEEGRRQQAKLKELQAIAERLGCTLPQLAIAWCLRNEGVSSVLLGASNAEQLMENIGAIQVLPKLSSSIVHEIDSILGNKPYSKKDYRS

Compound | cell count [1] | inhibition [1] | inhibition of aggregation [2] | nuclei count [2] [%] | inhibition [3] | nuclei count [3] [%] | fluorescence slope [4] | NADPH fluorescence slope [5] | slope [6] | inhibition [7] | inhibition [8]
CCCCOCP(=O)(CCCC)COCCCC | 369 | 0% (inactive) | 8.7% (inactive) | 88.5 | -35.3% (inactive) | 100 | -0.459 (inactive) | -8.4e-05 (inactive) | 0.00748 (inactive) | 11.3% (inactive) | 22% (inactive)
Cc1c(NC(=O)C2CCCCN2S(=O)(=O)c2ccc(Cl)cc2)c(=O)n(-c2ccccc2)n1C (centres undefined) | 699 | -4.2% (inactive) | -14.5% (inactive) | 112 | 2% (inactive) | 109 | -0.604 (inactive) | 1.8e-05 (inactive) | 0.00694 (inactive) | 9.42% (inactive) | -3.63% (inactive)
Cc1oc(-c2ccc(Cl)cc2)cc1-c1nn2c(-c3ccoc3C)nnc2s1 | 644 | -3.9% (inactive) | -0.4% (inactive) | 94.6 | -24.2% (inactive) | 105 | -0.497 (inactive) | -3.8e-05 (inactive) | 0.00371 (inactive) | 19.8% (inactive) | 23% (inactive)
Cc1cccc(-n2c(O)c(C=Nc3ccccc3N)c(=O)[nH]c2=O)c1 | 444 | 6% (inactive) | -8.1% (inactive) | 101 | -29.2% (inactive) | 120 | -0.414 (inactive) | -0.000142 (inactive) | 0.00576 (inactive) | 13% (inactive) | 25.3% (inactive)
CC(C)CN(CC(C)C)C(=O)CS(=O)(=O)Cc1ccccc1 | 334 | -1.2% (inactive) | -5.8% (inactive) | 98.4 | -51.3% (inactive) | 116 | -0.492 (inactive) | -6.4e-05 (inactive) | 0.00578 (inactive) | 6.49% (inactive) | 16.4% (inactive)
COc1cc2[nH]c(=O)c(C(=O)NCCCN3CCCCC3)c(O)c2cc1OC | 637 | -24.5% (inactive) | 6.2% (inactive) | 98.3 | 15.9% (inactive) | 108 | -0.583 (inactive) | -5.3e-05 (inactive) | 0.00574 (inactive) | -5.59% (inactive) | -9.38% (inactive)
Cc1nnc(NC(=O)CSc2nc3c(c(=O)n2C)SC(C)C3)s1 (centres undefined) | 734 | -4.3% (inactive) | -22.2% (inactive) | 98.5 | -7.8% (inactive) | 104 | -0.536 (inactive) | -6.2e-05 (inactive) | 0.00476 (inactive) | 13.8% (inactive) | 34.3% (inactive)
CCOC(=O)c1[nH]c2ccccc2c1NC(=O)C(C)(C)C | 692 | -10.7% (inactive) | -8.7% (inactive) | 117 | -30.2% (inactive) | 105 | -0.586 (inactive) | -4.7e-05 (inactive) | 0.00597 (inactive) | 13.4% (inactive) | 45.1% (inactive)
O=C(Nc1ccc2c(c1)OCCO2)C1CCCN(S(=O)(=O)c2cnc[nH]2)C1 (centres undefined) | 628 | 4.1% (inactive) | -8% (inactive) | 102 | -29.5% (inactive) | 114 | -0.563 (inactive) | -4.5e-07 (inactive) | 0.00662 (inactive) | -16.1% (inactive) | -6.55% (inactive)
CCN(Cc1nc2ccccc2c(=O)[nH]1)Cc1cc(=O)oc2cc(C)c(C)cc12 | 288 | 6.6% (inactive) | 0.4% (inactive) | 107 | -33.2% (inactive) | 126 | -0.435 (inactive) | -4.6e-05 (inactive) | 0.00456 (inactive) | 5.41% (inactive) | 8.19% (inactive)
c1ccc2c(c1)c1c3n2CCNC3CCC1 (centres undefined) | 663 | -11.5% (inactive) | -9.5% (inactive) | 103 | -119% (inactive) | 102 | -0.364 (inactive) | -2e-05 (inactive) | 0.00436 (inactive) | 15.3% (inactive) | 14% (inactive)
Cc1cc2ccccn2c1C(=O)c1ccncc1 | 602 | -0.6% (inactive) | 11.7% (inactive) | 77.4 | -1.7% (inactive) | 111 | -0.62 (inactive) | 9.9e-07 (inactive) | 0.00577 (inactive) | 11% (inactive) | -0.108% (inactive)
CCCCCn1c(CN2CCN(C(=O)c3ccco3)CC2)nc2c1c(=O)n(C)c(=O)n2C | 726 | -14.6% (inactive) | -17.8% (inactive) | 103 | -13.1% (inactive) | 113 | -0.57 (inactive) | -5.2e-05 (inactive) | 0.00727 (inactive) | 1.47% (inactive) | 11.3% (inactive)
CC(=O)Nn1c(C)nnc1-n1nc(C)cc1C | 594 | -9.2% (inactive) | 11.6% (inactive) | 94.1 | -52.4% (inactive) | 117 | -0.474 (inactive) | -9.2e-05 (inactive) | 0.00573 (inactive) | 5.42% (inactive) | 18.4% (inactive)
